Measured values from PubChem BioAssay.
Values without a mark were called inactive. Entries that show only a call come without a potency. For some of these results: Potency and affinity values are given separately. Active and inactive are the calls of the source. Unless noted, how the calls were made is not given here.

Key:
[1] = antimalarial activity against Dd2 strain (AID 2302;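 active means growth inhibition above 50% at the single 2 µM test dose, taken to imply half-maximal potency below 2 µM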); conditions: P. falciparum Dd2 in RBCs, LDH growth readout, 72 h; at 2 µM; stronger effect = higher value
[2] = human hepatoma cell viability loss – ATP luminescence, cytotoxicity control for P. falciparum antimalarial project, primary screen (AID 2303;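 active means inhibition above 50%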); conditions: HepG2 viability, 24-48 h, at 10 µM, stronger effect = higher value
[3] = biological target: L-lactate dehydrogenase (Plasmodium falciparum (isolate CDC / Honduras)) (UniProt Q27743); test: PfLDH activity inhibition – cell lysate, 3D7 strain, counter-screen for P. falciparum growth inhibition project (AID 2304); conditions: P. falciparum 3D7 crude extract, LDH APAD/NBT absorbance; at 2 µM; stronger effect = higher value
L-lactate dehydrogenase (Plasmodium falciparum (isolate CDC / Honduras)), sequence (Q27743 whole entry, looked up): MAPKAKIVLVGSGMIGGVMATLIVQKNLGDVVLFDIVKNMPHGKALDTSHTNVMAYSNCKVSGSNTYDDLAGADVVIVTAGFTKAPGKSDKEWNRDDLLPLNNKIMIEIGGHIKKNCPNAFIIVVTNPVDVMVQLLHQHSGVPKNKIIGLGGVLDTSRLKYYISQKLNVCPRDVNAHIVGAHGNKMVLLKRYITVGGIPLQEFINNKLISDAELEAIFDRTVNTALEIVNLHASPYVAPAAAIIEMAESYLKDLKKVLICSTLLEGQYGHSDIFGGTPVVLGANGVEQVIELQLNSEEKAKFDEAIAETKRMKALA

[4] = inhibition of 3D7 malaria parasite growth – strain 3D7 (AID 2306); conditions: P. falciparum 3D7 erythrocytic growth, LDH absorbance, 72 h; at 2 µM; stronger effect = higher value
[5] = biological target: Calcium-dependent protein kinase 1 (Plasmodium falciparum (isolate 3D7)) (UniProt P62344); test: PfCDPK1 kinase inhibitors, biochemical, TCAMS library (AID 1159585; cut-off not given, nearly all actives have IC50 up to about 0.98 µM;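 further: inhibitors leave more ATP so luminescence rises with inhibition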); conditions: recombinant PfCDPK1, Kinase-Glo ATP depletion luminescence
Calcium-dependent protein kinase 1 (Plasmodium falciparum (isolate 3D7)), sequence (P62344 whole entry, looked up): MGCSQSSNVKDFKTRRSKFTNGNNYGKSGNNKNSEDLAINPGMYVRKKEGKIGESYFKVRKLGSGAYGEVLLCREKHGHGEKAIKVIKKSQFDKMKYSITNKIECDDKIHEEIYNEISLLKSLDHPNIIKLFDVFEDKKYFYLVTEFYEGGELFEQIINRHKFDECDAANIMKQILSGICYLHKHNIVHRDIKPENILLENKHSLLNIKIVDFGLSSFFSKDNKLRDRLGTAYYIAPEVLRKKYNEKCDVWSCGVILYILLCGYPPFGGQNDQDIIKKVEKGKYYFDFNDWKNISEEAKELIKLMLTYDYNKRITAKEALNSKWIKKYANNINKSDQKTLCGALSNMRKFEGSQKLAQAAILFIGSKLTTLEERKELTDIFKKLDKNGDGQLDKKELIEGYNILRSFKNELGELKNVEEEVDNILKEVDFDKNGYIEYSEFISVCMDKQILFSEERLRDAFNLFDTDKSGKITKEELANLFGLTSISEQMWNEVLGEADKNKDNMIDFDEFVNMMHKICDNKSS

[6] = biological target: Plasmodium falciparum protein kinase 6 (PK6, PF3D7_1337100) (UniProt Q8IDW1); test: PfPK6 kinase inhibitors, biochemical, TCAMS library (AID 1159586); conditions: recombinant PfPK6, Kinase-Glo ATP depletion luminescence
Plasmodium falciparum protein kinase 6 (PK6, PF3D7_1337100), sequence (Q8IDW1 1-305): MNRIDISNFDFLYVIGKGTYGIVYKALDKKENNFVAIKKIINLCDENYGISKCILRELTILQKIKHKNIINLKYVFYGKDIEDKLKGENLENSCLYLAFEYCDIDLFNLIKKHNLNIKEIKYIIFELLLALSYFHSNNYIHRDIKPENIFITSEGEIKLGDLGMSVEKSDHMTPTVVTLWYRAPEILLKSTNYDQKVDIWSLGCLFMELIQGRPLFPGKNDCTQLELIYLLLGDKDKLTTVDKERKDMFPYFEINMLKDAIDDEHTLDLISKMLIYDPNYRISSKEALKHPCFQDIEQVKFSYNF

[7] = biological target: Protein kinase 7 (PK7), Plasmodium falciparum 3D7 (PF3D7_0213400) (UniProt Q7YTF7); test: inhibition of Plasmodium PK7 catalytic activity – biochemical, TCAMS antimalarial set, Kinase-Glo luminescence (AID 1159587); conditions: recombinant PfPK7, Kinase-Glo ATP depletion luminescence
Protein kinase 7 (PK7), Plasmodium falciparum 3D7 (PF3D7_0213400), sequence (Q7YTF7 1-343): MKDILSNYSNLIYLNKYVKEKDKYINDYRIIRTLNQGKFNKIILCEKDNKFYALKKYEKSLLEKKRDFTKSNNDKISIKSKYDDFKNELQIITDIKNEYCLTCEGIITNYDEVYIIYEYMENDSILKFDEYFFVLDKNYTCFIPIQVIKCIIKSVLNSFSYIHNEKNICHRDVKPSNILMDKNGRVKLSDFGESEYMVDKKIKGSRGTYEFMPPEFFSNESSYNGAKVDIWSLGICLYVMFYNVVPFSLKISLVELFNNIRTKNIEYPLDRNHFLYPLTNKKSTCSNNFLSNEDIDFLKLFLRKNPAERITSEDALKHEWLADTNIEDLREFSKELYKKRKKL

[8] = biological target: Calcium-dependent protein kinase 4 (Plasmodium falciparum (isolate 3D7)) (UniProt Q8IBS5); test: PfCDPK4 kinase inhibitors, biochemical, TCAMS library (AID 1159588; cut-off not given, nearly all actives have IC50 up to about 0.91 µM); conditions: recombinant PfCDPK4, Kinase-Glo ATP depletion luminescence
Calcium-dependent protein kinase 4 (Plasmodium falciparum (isolate 3D7)), sequence (Q8IBS5 whole entry, looked up): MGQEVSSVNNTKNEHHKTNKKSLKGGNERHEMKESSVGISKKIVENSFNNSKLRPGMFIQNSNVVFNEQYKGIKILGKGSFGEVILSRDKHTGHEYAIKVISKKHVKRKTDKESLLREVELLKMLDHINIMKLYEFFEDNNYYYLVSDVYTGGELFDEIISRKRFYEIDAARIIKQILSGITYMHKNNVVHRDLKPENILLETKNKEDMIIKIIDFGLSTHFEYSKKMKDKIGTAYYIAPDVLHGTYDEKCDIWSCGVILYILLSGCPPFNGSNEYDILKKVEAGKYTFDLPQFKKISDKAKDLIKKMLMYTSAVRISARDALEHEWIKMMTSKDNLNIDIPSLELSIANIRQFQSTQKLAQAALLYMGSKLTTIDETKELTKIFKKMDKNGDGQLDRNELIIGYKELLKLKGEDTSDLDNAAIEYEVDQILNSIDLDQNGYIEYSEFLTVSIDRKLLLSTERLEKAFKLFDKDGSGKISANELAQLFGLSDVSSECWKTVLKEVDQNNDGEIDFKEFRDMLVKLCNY

Structure (SMILES) | growth inhibition [1] | inhibition [2] | inhibition [3] [%] | growth inhibition [4] | outcome [5] | outcome [6] | outcome [7] | outcome [8]
COc1cc2nc(N3CCC(CNC(=O)c4cc5ccccc5s4)CC3)nc(N)c2cc1OC | 101% (active) | 8% | 2 | 101% (active) | inactive | inactive | inactive | inactive
Oc1ccc(CCNc2nc(NCc3ccccc3Oc3ccc(C(F)(F)F)cc3)nc(N3CCNCC3)n2)cc1 | 2% | 26% | 0 | 86% (active) | inactive | inactive | inactive | inactive
C=CCc1cc(C)ccc1OCCCON1C(N)=NC(N)=NC1(C)C | 96% (active) | 64% (active) | -6 | 96% (active) | inactive | inactive | inactive | inactive
COc1ccc(-c2ccc(NC(=O)c3ccc(C#N)cc3)cc2)cc1CN1CCCN(C)CC1 | 75% (active) | 27% | -3 | 99% (active) | inactive | inactive | inactive | inactive
CCN(CC)S(=O)(=O)c1ccc(C=CC(=O)Nc2cc(Cl)ccc2N2CCOCC2)cc1 | 65% (active) | 3% | 4 | 90% (active) | inactive | inactive | inactive | inactive
CCCn1cc2c(ccc3nc(N)nc(N)c32)n1 | 0% | 65% (active) | 5 | 95% (active) | inactive | inactive | inactive | inactive
CN(C(=O)Nc1ccc(C(F)(F)F)cc1)C1CCN(CCCCCNC(=O)/C=C/c2ccc(Cl)c(Cl)c2)CC1 | 38% | 57% (active) | -3 | 101% (active) | inactive | inactive | inactive | inactive
CCc1ccc(CN(Cc2ccc(C)cc2)Cc2ccc(NC(C)=O)cc2)cc1 | 79% (active) | 6% | -1 | 89% (active) | inactive | inactive | inactive | inactive
Cc1ccc(NC(=O)Cc2noc(CC3CCCN3C(=O)N[C@@H](C)c3ccccc3)n2)cc1 (stereo partly drawn) | 90% (active) | 1% | -1 | 95% (active) | inactive | inactive | inactive | inactive
COc1ccccc1COc1c(C)nc(N)nc1N | 1% | 32% | -1 | 98% (active) | inactive | inactive | inactive | inactive
CC(C)CNCc1cccc(-c2ccc(CN(CCCN3CCN(C)CC3)C(=O)/C=C/c3ccccc3)cc2)c1 | 90% (active) | 48% | -2 | 92% (active) | inactive | inactive | inactive | inactive
CC(C)(C)c1cc(C(=O)Nc2ccc(C(=N)N)cc2)c(O)c(C(C)(C)C)c1 | 88% (active) | 4% | -2 | 101% (active) | inactive | inactive | inactive | inactive
CC1(C)N=C(N)N=C(N)N1c1cc(Cl)c(Cl)c(Cl)c1 | 31% | 68% (active) | -7 | 93% (active) | inactive | inactive | inactive | inactive
CN1CCC(NCc2ccc(-c3ccc(S(=O)(=O)NCc4ccccc4)s3)cc2)CC1 | 95% (active) | 77% (active) | -3 | 99% (active) | inactive | inactive | inactive | inactive
CS(=O)(=O)CCNCc1nc(-c2ccc3c(Nc4ccc(Cl)cc4F)ccnc3c2)cs1 | 28% | 19% | 1 | 88% (active) | inactive | inactive | inactive | inactive
Cc1[nH]c(C)c(-c2ccc(-c3ccc(OC(F)(F)F)cc3)cc2)c(=O)c1Br | 97% (active) | 33% | -3 | 96% (active) | inactive | inactive | inactive | inactive
Cc1cccc(NC(=O)Nc2cccc(-c3ccc(-c4nc5ccc(C(F)(F)F)cc5[nH]4)cc3)c2)c1 | 94% (active) | 44% | -1 | 101% (active) | inactive | inactive | inactive | inactive
COc1ccc(CN2CCC(CNCCc3ccccc3Cl)CC2)cc1 | 17% | 36% | -9 | 87% (active) | inactive | inactive | inactive | inactive
CC(C)c1cn2c3c(cc(C(=O)N[C@@H](Cc4ccccc4)[C@H](O)CNC4CCCCC4)cc13)N(C)S(=O)(=O)CC2 | 99% (active) | 9% | 0 | 98% (active) | inactive | inactive | inactive | inactive
COc1ccc(NC(=O)[C@H](Cc2ccccc2)Nc2cc(C)nc(NCCc3ccccc3)n2)cc1 | 83% (active) | 6% | -1 | 98% (active) | inactive | inactive | inactive | inactive
COc1ccc(N2CCN(CCCCNC(=O)c3ccc(NC(=O)c4ccc(Cl)c(Cl)c4)cc3)CC2)c(OC)c1 | 98% (active) | 23% | 4 | 101% (active) | inactive | inactive | inactive | inactive

Structure (SMILES) | growth inhibition [1] | inhibition [2] | inhibition [3] [%] | growth inhibition [4] | outcome [5] | outcome [6] | outcome [7] | outcome [8]
O=c1cc(NCCC(CNCc2ccoc2)NCc2cc(Br)cc(Br)c2)[nH]c2ccccc12 (stereo not drawn) | 28% | -6% | -1 | 92% (active) | inactive | inactive | inactive | inactive
CN(CCCNC(=S)NC12CC3CC(CC(C3)C1)C2)CCCNc1ccnc2cc(Cl)ccc12 | 98% (active) | 73% (active) | 8 | 100% (active) | inactive | inactive | inactive | inactive
c1ncc(CCNc2nc(Nc3ccc4c(c3)OCO4)nc(NC3CCCC3)n2)[nH]1 | -3% | -1% | -2 | 80% (active) | inactive | inactive | inactive | inactive
CN1CCCC(CN2CCN(Cc3cccc(-c4ccc(-c5nc6ccc(C(F)(F)F)cc6[nH]5)cc4)c3)CC2)C1 (stereo not drawn) | 96% (active) | 100% (active) | 5 | 99% (active) | inactive | inactive | inactive | inactive
O=[N+]([O-])c1ccc(NC(=NC2CCCc3ccccc32)Nc2ccccc2Br)c(O)c1 (stereo not drawn) | 89% (active) | -4% | -3 | 98% (active) | inactive | inactive | inactive | inactive
Cc1nc2c(-n3cc(Cn4ccnc4)c4ccccc43)ncnc2n1-c1ccc(Cl)cc1Cl | 29% | 16% | -5 | 89% (active) | inactive | inactive | inactive | inactive
COc1cc(CCN=C(N)/C=C/c2ccc(Cl)cc2)ccc1Cl | 16% | 68% (active) | 3 | 100% (active) | inactive | inactive | inactive | inactive
COc1ccccc1CCNc1nc(C)cc(N[C@@H](CC(C)C)C(=O)NCCc2ccccc2)n1 | 81% (active) | 12% | -2 | 97% (active) | inactive | inactive | inactive | inactive
COc1ccc(-c2csc3nc(C)nc(Cl)c23)cc1OC | 95% (active) | -10% | -6 | 97% (active) | inactive | inactive | inactive | inactive
Cc1cccc2[nH]c(-c3cccc(-c4cccc(CNCC5CCCO5)c4)c3)nc12 (stereo not drawn) | 99% (active) | 26% | -3 | 101% (active) | inactive | inactive | inactive | inactive
COc1ccc(S(=O)(=O)NC2CCN(c3ccnc4cc(Cl)ccc34)C2)cc1 (stereo not drawn) | 86% (active) | 12% | -2 | 100% (active) | inactive | inactive | inactive | inactive
O=S(=O)(Nc1cccc(CCN2CCC(N3CCCCC3)CC2)c1)c1ccc(-c2ccccc2)cc1 | 49% | 76% (active) | 1 | 100% (active) | inactive | inactive | inactive | inactive
FC(F)(F)c1ccc2nc(-c3ccc(-c4cccc(CN5CCCCC5)c4)cc3)[nH]c2c1 | 99% (active) | 22% | 2 | 100% (active) | inactive | inactive | inactive | inactive
CCCCSc1ccc2nc(-c3c[nH]c4ccc(C#N)cc34)cn2c1 | 37% | 3% | 3 | 94% (active) | inactive | inactive | inactive | inactive
Cc1cc(N[C@@H](Cc2ccccc2)C(=O)NC2CCCC2)nc(NCCOc2ccccc2)n1 | 48% | 40% | 0 | 98% (active) | inactive | inactive | inactive | inactive
CS(=O)(=O)c1ccc(-c2cc(C(F)(F)F)nc(N[C@@H]3CCCC[C@H]3OCc3ccccc3)n2)cc1 | 99% (active) | 8% | 5 | 100% (active) | inactive | inactive | inactive | inactive
O=C(N[C@H]1CCN(CCc2ccc(O[C@H]3CCNC3)c(F)c2)C1)c1ccc(Cl)c(Cl)c1 | 23% | 39% | 2 | 95% (active) | inactive | inactive | inactive | inactive
COc1ccc(C(=O)NCc2ccc(N)nc2C)cc1Nc1ncc(-c2cccc(N(C)C)c2)cn1 | 68% (active) | 9% | -1 | 89% (active) | inactive | inactive | inactive | inactive
COc1ccc(O)c(C(=O)c2cnc3c(c2)c(-c2ccc(F)cc2)c(C#N)c(=O)n3C)c1 | 14% | 7% | -2 | 92% (active) | inactive | inactive | inactive | inactive
CCOc1cc(C(=O)NCCc2ccc(Cl)c(Cl)c2)ccc1-c1nc2ccc(Cl)cc2[nH]1 | 47% | 9% | -4 | 100% (active) | inactive | inactive | inactive | inactive
